This passage reports outcome results from PubChem BioAssay (EPA / NIEHS).

Calls of active or inactive are those of the source. Rule for the calls: active = hit-call score of the fitted dose curve at least 0.9, where 1 is the maximum; inactive = score below 0.9.

The assay is described as follows: APR_HepG2_MicrotubuleCSK_1hr: Apredica 1-hour HepG2 Assay for Microtubule CSK Stabilty (AID 2282669). As to conditions: HepG2 microtubule cytoskeleton imaging, actives raise or lower the signal. On the procedure:
APR_HepG2_1hr is a cell-based, multiplexed-readout assay that uses HepG2, a human liver cell line, with measurements taken at 1 hour after chemical dosing in a 384-well plate.APR_HepG2_MicrotubuleCSK_1hr is one of 10 assay component(s) measured or calculated from the APR_HepG2_1hr assay. It is designed to make measurements of protein conformation, a form of conformation reporter, as detected with fluorescence intensity signals by HCS Fluorescent Imaging technology.Data from the assay component APR_HepG2_MicrotubuleCSK_1hr was analyzed into 1 assay endpoint. This assay endpoint, APR_HepG2_MicrotubuleCSK_1hr, was analyzed with bidirectional fitting relative to DMSO as the negative control and baseline of activity. Using a type of conformation reporter, measures of protein for gain or loss-of-signal activity can be used to understand the signaling at the cellular-level. Furthermore, this assay endpoint can be referred to as a primary readout, because this assay has produced multiple assay endpoints where this one serves a signaling function. To generalize the intended target to other relatable targets, this assay endpoint is annotated to the cell morphology intended target family, where the subfamily is cell conformation.
Cells were treated with dimethyl sulfoxide (DMSO) as a solvent control at a final concentration of 0.5% v/v or with compounds in DMSO with a resulting final DMSO concentration of 0.5% v/v. Compound treatment was done at concentrations of 0.39, 0.78, 1.56, 3.12, 6.24, 12.5, 25, 50, 100, and 200 uM in duplicate on each plate. Cells were treated with compounds for 1, 24, or 72 hr. Carbonyl […] m-chloro-phenylhydrazone (CCCP) and taxol were used as positive controls for mitochondrial function and cytoskeletal stability, respectively; DMSO served as the negative control for this experiment. Cells were fixed by the direct addition of 50 uL formaldehyde in Hank's Balanced Salt Solution (HBSS) to a final concentration of 3.7%. After incubation in the fixation medium for 30 min at room temperature (293-298 K), cells were rinsed twice with HBSS and treated with cell permeabilization buffer (16 uL of 0.5% Triton X-100) for 10 min at room temperature (293-298 K) before labeling. For mitochondrial membrane potential and mitochondrial measurements, pre-fixed cells were incubated with 50 uL of MitoTracker Red CMXRos (Invitrogen) at a concentration of 250 nM for 30 min before fixation. In the remaining cases, post-fixed cells were labeled by incubation with a multiplexed mixture of primary antibodies in HBSS for 60 min at room temperature (293-298 K) to detect immunoreactivity of c-Jun (1:500), phospho-histone H3 (1:100), phospho-histone H2A.x (1:200), p53 (1:400), alpha-tubulin (1:200) and Hoechst 33342 (2 ug/mL). Cells were labeled for multiplexed imaging on two separate plates: a) Hoechst 33342, MitoTracker Red, phospho-histone H3, and alpha-tubulin, and b) Hoechst 33342, phospho-histone H2A.x, and c-Jun. A final rinse with HBSS (50 uL) was performed before analysis. The primary and secondary antibodies for the proteins were phospho-histone H3 (rabbit anti-phospho-histone H3 and FITC-donkey anti-rabbit IgG), phospho-histone H2A.x (mouse anti-phospho-histone H2A.x and FITC-donkey anti-mouse IgG), c-Jun (rabbit anti-phospho-c-Jun and Cy3-donkey anti-rabbit IgG), p53 (sheep anti-p53 and Cy5-donkey anti-sheep IgG), alpha-tubulin (mouse anti-alpha-tubulin and Cy5-donkey anti-mouse IgG). These antibodies are available as the CellCiphr HepG2 assay kit (Millipore).Digital images of each well were captured using a Cellomics ArrayScan VTI (Thermo Scientific Cellomics) (0.8 NA objective, 0.63x optical coupler, and XF-93 filter set) at 20x magnification. The images were acquired using the autofocus feature of the ArrayScan instrument, which entails the following steps. First, the camera focuses on channel 1 (Hoechst 33342), where nuclei are identified. Second, a Z offset of 1 um is used for capturing mitochondria (MitoTracker Red). […]
For the molecule `COc1ccc(C(=CC(=O)N2CCOCC2)c2ccc(Cl)cc2)cc1OC`, the outcome was inactive.
In the case of `CCOP(=S)(OCC)Oc1cc(C)nc(C(C)C)n1`, the result was inactive.
For `C[N+]1(C)CCCCC1` the value was “inactive”.
With `O=[N+]([O-])c1cc(C(F)(F)F)c(Cl)c([N+](=O)[O-])c1Nc1ncc(C(F)(F)F)cc1Cl` the entry was “inactive”; with `CN1COCN(Cc2cnc(Cl)s2)C1=N[N+](=O)[O-]`, “inactive”; with `CCOP(=O)(NC(C)C)Oc1ccc(SC)c(C)c1` (stereo not given), “inactive”.
For `CNC(=O)ON=C(C)SC` the value was “inactive”.
Regarding `COP(=O)(OC)OC(Br)C(Cl)(Cl)Br` (stereo not given), the molecule was classed as inactive.
As for `CCOP(=S)(OCC)Oc1ccc2c(C)c(Cl)c(=O)oc2c1`, the result was inactive.
`CC(COc1ccc(Oc2ccccc2)cc1)Oc1ccccn1` (stereo not given): the result was inactive.
With `CNc1cnn(-c2cccc(C(F)(F)F)c2)c(=O)c1Cl` the entry was “inactive”.
For the molecule `CC(C)=CC1C(C(=O)OCN2C(=O)C3=C(CCCC3)C2=O)C1(C)C` (stereo not given), the molecule was classed as inactive.
Consider `CCC(=O)Nc1ccc(Cl)c(Cl)c1`, for which the molecule was called inactive.
With `CCOP(=S)(OCC)Oc1ccc([N+](=O)[O-])cc1`, the molecule was called inactive.
Regarding `S=C1NCCN1`, the molecule was classed as inactive.
With `Nc1c(Cl)cc([N+](=O)[O-])cc1Cl` the entry was “inactive”.
`CC(Oc1cccc(Cl)c1)C(=O)O` (stereo not given): the outcome was inactive.
Regarding `CCc1cnc(C2=NC(C)(C(C)C)C(=O)N2)c(C(=O)O)c1` (stereo not given), the molecule was classed as inactive.
Regarding `COP(=O)(NC(C)=O)SC` (stereo not given), the molecule was called inactive.
For `CCC(=NOC/C=C/Cl)C1=C(O)CC(C2CCOCC2)CC1=O` (stereo not given) the value was “inactive”.
As to `CCOC(=O)COc1cc(-c2nn(C)c(OC(F)F)c2Cl)c(F)cc1Cl`, the molecule was classed as inactive.
For `C[Si](Cn1cncn1)(c1ccc(F)cc1)c1ccc(F)cc1` the value was “inactive”; for `O=C(O)c1cc(Oc2ccc(C(F)(F)F)cc2Cl)ccc1[N+](=O)[O-]`, “inactive”; for `CN(C)C(=O)Nc1cccc(C(F)(F)F)c1`, “inactive”.
For `Cc1ccn2nc(S(=O)(=O)Nc3c(F)cccc3F)nc2n1` the value was “inactive”; for `CCCOCC(=Nc1ccc(Cl)cc1C(F)(F)F)n1ccnc1`, “inactive”.
For `CSc1nnc(C(C)(C)C)c(=O)n1N`, the outcome was inactive.
For `CCOP(=S)(OCC)SCCSCC` the value was “inactive”; for `CC(C)N(C(=O)SCC(Cl)=C(Cl)Cl)C(C)C`, “inactive”; for `CCOP(=S)(Oc1cnc(C(C)(C)C)nc1)OC(C)C` (stereo not given), “inactive”.
For `Nc1nc(N)nc(NC2CC2)n1`, the outcome was inactive.
Consider `CC(=NC#N)N(C)Cc1ccc(Cl)nc1`, for which the molecule was classed as inactive.
Consider `Cc1cc(C2CC2)nc(Nc2ccccc2)n1`, for which the outcome was inactive.
Take `CC[C@H](C)[C@H]1O[C@]2(C=C[C@@H]1C)C[C@@H]1C[C@@H](C/C=C(\C)[C@@H](O[C@H]3C[C@H](OC)[C@@H](O[C@H]4C[C@H](OC)[C@@H](NC)[C@H](C)O4)[C@H](C)O3)[C@@H](C)/C=C/C=C3\CO[C@@H]4[C@H](O)C(C)=C[C@@H](C(=O)O1)[C@]34O)O2`: the call was inactive.
As for `CCCCSP(=O)(SCCCC)SCCCC`, the call was inactive.
Consider `CC1=NNC(=O)N(/N=C/c2cccnc2)C1`, for which the molecule was called inactive.
`C#CC(C)(C)NC(=O)c1cc(Cl)cc(Cl)c1`: the result was inactive.
In the case of `COc1cc(OC)nc(Sc2cccc(Cl)c2C(=O)O)n1`, the molecule was classed as inactive.
With `CC1(C(=O)Nc2ccc(O)c(Cl)c2Cl)CCCCC1` the entry was “inactive”; with `CN(C)NC(=O)CCC(=O)O`, “inactive”.
